Source: PubChem BioAssay
GIRK2 activator – GIRK2 channel activators by thallium flux. activation (% efficacy), % for hits at 37.5 µM. HEK293 GIRK2/NPY4 cells, thallium flux fluorescence. 34,000 tested, under 10 active;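 active = primary screen hit, no activity in plain HEK293 cells, and in GIRK2-only cells above 5% efficacy rising with concentration; inactive = the rest, including fluorescent compounds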;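 also: efficacy is normalized control-subtracted fluorescence 15 s after thallium addition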
AMPAR-TARP mod – modulates AMPAR-stargazin complexes | O88602+P19491 | HEK293 GluA2+stargazin, membrane potential dye (FDSS), glutamate EC50; hits were called plate by plate, in both directions | calls only at 30 µM | 40,000 tested, 3.5% active;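 active = any of four per-well response measures lying three or more SD from its plate-wide compound average, in either direction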
* hit, by the source's call; i = inactive; nt = no result given; + = active, no number. Many of the other results were omitted from the sample, so hits are more common in it than they were.

SMILES	GIRK2 activator	AMPAR-TARP mod
Cc1cccc(-n2nc3c(c2-n2cccc2)CN(C(=O)c2cc(C)oc2C)C3)c1	i	+
Cc1ccc(C(CNC(=O)c2ccccc2C)N2CCOCC2)cc1 (stereo not drawn)	i	+
O=S(=O)(/C=C/c1ccccc1)N1CCC(COCc2ccc(Cl)cc2)CC1	i	i
COc1ccc(C(=O)Nc2ccc([N+](=O)[O-])cn2)cc1OC	nt	+
O=C(c1cccs1)N1CCC(c2nnc(-c3ccc(F)cc3)o2)CC1	i	i
COc1ccc(Cl)cc1S(=O)(=O)N1CCN(C(c2ccccc2)c2ccccc2)CC1	nt	i
O=C(/C=C/c1ccco1)NCC1CCN(Cc2ccsc2)CC1	i	nt
CC(C)n1ccc(C(=O)Nc2nc3c(cc4c5c(cccc53)CC4)s2)n1	i	i
CCn1c(=NC(=O)c2cc(C)no2)sc2ccccc21	i	i
COC(=O)c1ccc(CSc2c(C)cnc3c2c(=O)n(C)c(=O)n3C)o1	i	i
CCC1CCCCN1S(=O)(=O)c1cc(C)c(Br)cc1C (stereo not drawn)	nt	i
COc1ccc(C(=O)Nc2cccc(N3CCCCC3=O)c2)cc1	i	i
Cc1cc(C(=O)Nc2c3c(nn2C)CCC3)on1	i	i
CCCc1c(C(=O)NCCO)nnn1-c1ccc(C)cc1	i	i
O=c1[nH]nc(SCc2nc(-c3ccc4c(c3)OCO4)no2)n2nc(-c3cccs3)cc12	i	nt
Cc1cccc(NC(=O)Nc2cccc(-c3ccc4nncn4n3)c2)c1	i	i
Cc1cc(C)c2c(n1)nn1c(NCCOCCO)cc(C)nc21	i	+
COc1ccc(OC)c(NC(=O)CSc2ncc(S(=O)(=O)c3cccs3)c(N)n2)c1	i	i
COCC(C)(O)CNC(=O)c1cccn(C)c1=O (stereo not drawn)	i	+
COc1ccc(NC(=O)Cc2ccc(S(C)(=O)=O)cc2)c2ccccc12	nt	i
CCOC(=O)c1c(NC(=O)c2ccc(S(=O)(=O)N(C)C3CC3)cc2)sc2c1CCN(CC)C2	i	+
COc1ccc2sc(=NC(C)=O)n(CCSC)c2c1	nt	i
O=C(NCC1CCN(c2ncccn2)CC1)c1c(F)cccc1F	i	i
Cc1cc(N2CCN(Cc3ccccc3)CC2)nc(-n2cc([N+](=O)[O-])cn2)n1	i	+
CCC(=O)Nc1ccc2c(c1)CC(=O)N2C	nt	i
SMILES	GIRK2 activator	AMPAR-TARP mod
COc1cccc2cc(C(=O)Nc3nnc(-c4cc(C)nn4C)o3)oc12	i	+
COc1ccc(S(=O)(=O)Nc2ccc3c(c2)CN(C(=O)c2ccco2)CC3)cc1F	i	i
O=C(Cc1ccc(F)cc1)NCC(c1ccc(F)cc1)N1CCOCC1 (stereo not drawn)	nt	i
COc1ccc(-c2nnc3ccc(OCCNC(=O)c4cccs4)nn23)cc1OC	i	i
Cn1c(=NC(=O)CCCS(=O)(=O)c2ccc(F)cc2)sc2cc3c(cc21)OCCO3	nt	i
O=S(=O)(c1ccccc1)c1nc(-c2ccccc2Cl)oc1NCCCn1ccnc1	i	i
CC(C)c1nnc(C2CCN(C(=O)Cc3cn(C)c4ccccc34)CC2)o1	i	i
CCc1nc(N2CCN(C)CC2)c2oc3ccccc3c2n1	i	+
COc1cc(/C=C2/SC(=S)N(c3ccc(C)c(C)c3)C2=O)ccc1O	nt	i
COc1ccc(S(=O)(=O)NCCn2nc(-c3ccc(F)cc3)ccc2=O)cc1	nt	i
CCC(O)c1nc2ccccc2n1CCOc1ccccc1 (stereo not drawn)	nt	+
Cc1ccc(S(=O)(=O)NCC(O)c2ccc(C(F)(F)F)cc2)s1 (stereo not drawn)	i	i
O=S(=O)(NCc1cccc(Oc2ccc(F)cc2)c1)c1cccnc1	i	i
Cn1c(=O)c2c(SCCO)ccnc2n(C)c1=O	nt	i
COc1cc(OC)cc(C(=O)Oc2c(S(=O)(=O)c3ccc(C)cc3)c(C)nn2C(C)(C)C)c1	nt	+
CNC(=O)c1nsc(C(=O)NCc2ccc(OC)c(OC)c2)c1N	i	+
Cc1ccc(Cl)cc1NC(=O)Cn1c(=O)n(C2CC2)c(=O)c2nscc21	i	+
Cc1c(C)n2c3c(=O)n(CC(N)=O)c(=O)n(C)c3nc2n1CCCn1ccnc1	i	+
O=S(=O)(NCC#CCN1CCCCC1)c1ccc2ccccc2c1	nt	+
CSc1ccccc1NC(=O)C(=O)NCC1CCN(C2CCCC2)CC1	i	+
Cc1cc([N+](=O)[O-])ccc1NC(=O)c1ccc(=O)n(Cc2cccc(C(F)(F)F)c2)c1	i	+
C#CCn1c(=NC(=O)c2ccn(C)n2)sc2cc(CC)ccc21	i	i
Cc1cc(-c2nnc(NC(=O)c3cccc(C(F)(F)F)c3)o2)nn1C	i	i
CC(C)(C)OC(=O)N1CCC(Cn2c(C(F)(F)F)nc3ccccc32)CC1	i	+
